Experimental data taken from article PMC5540273 (PLoS ONE, 2017).

Experiments:
Conditions in all cases: concentration: 1 μM, replicates: in singlicate; n = 1
[1] = tested on: T1, PKAC-beta
T1 construct: gene PRKACB

[2] = tested on: PKMYT1
[3] = tested on: PKN1
[4] = tested on: PKN2
[5] = tested on: PLK1
[6] = tested on: PLK2
[7] = tested on: PLK3
[8] = tested on: PLK4
[9] = tested on: PRKCD
[10] = tested on: PRKCE
[11] = tested on: PRKCH
[12] = tested on: PRKCI
[13] = tested on: PRKCQ
[14] = tested on: PRKD1
[15] = tested on: PRKD2
[16] = tested on: PRKD3
[17] = tested on: PRKG1
[18] = tested on: PRKG2
[19] = tested on: T2, PRKR
T2 construct: gene EIF2AK2

[20] = tested on: PRKX
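Further: KINOMEscan kinase panel screen.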

`CNc1nc(-c2ccc3c(N)n[nH]c3c2)cc(N2C[C@@H](C(=O)NC3CCCCC3)OC[C@H]2C)n1` [GSK2375584] was tested, and the “%Inh” value [1] was 10%, the “%Inh” value [2] was 0% and the “%Inh” value [3] was 29%. For the same compound, the “%Inh” value [4] was 0%, the “%Inh” value [5] was 3% and the “%Inh” value [6] was 0%. The “%Inh” value [7] was 1%, the “%Inh” value [8] was 1% and the “%Inh” value [9] was 8%. The “%Inh” value [10] was 8%, the “%Inh” value [11] was 23% and the “%Inh” value [12] was 18%. The “%Inh” value [13] was 0%, the “%Inh” value [14] was 13% and the “%Inh” value [15] was 23%. The “%Inh” value [16] was 0%, the “%Inh” value [17] was 1% and the “%Inh” value [18] was 18%. The “%Inh” value [19] was 4% and the “%Inh” value [20] was 61%.

For `COc1ccc(CSc2nnc(-c3ccc4nccn4c3)o2)cc1C(F)(F)F`, the “%Inh” value [1] was 26%, the “%Inh” value [2] was 28% and the “%Inh” value [3] was 3%. The “%Inh” value [4] was 33%, the “%Inh” value [5] was 0% and the “%Inh” value [6] was 42%. For the same compound, the “%Inh” value [7] was 16%, the “%Inh” value [8] was 11% and the “%Inh” value [9] was 20%. For the same compound, the “%Inh” value [10] was 21%, the “%Inh” value [11] was 0% and the “%Inh” value [12] was 13%. The “%Inh” value [13] was 30%, the “%Inh” value [14] was 0% and the “%Inh” value [15] was 5%. The “%Inh” value [16] was 1%, the “%Inh” value [17] was 3% and the “%Inh” value [18] was 16%. For the same compound, the “%Inh” value [19] was 0% and the “%Inh” value [20] was 34%.

In the case of `CNC(=O)c1ccc(C)c(-n2c(C)cc(OCc3ccc(F)cc3F)c(Br)c2=O)c1`, the “%Inh” value [1] is reported as 74%, the “%Inh” value [2] is reported as 0% and the “%Inh” value [3] is reported as 0%. For the same compound, the “%Inh” value [4] was 19%, the “%Inh” value [5] was 0% and the “%Inh” value [6] was 0%. The “%Inh” value [7] was 0%, the “%Inh” value [8] was 0% and the “%Inh” value [9] was 7%. The “%Inh” value [10] was 35%, the “%Inh” value [11] was 0% and the “%Inh” value [12] was 99.7%. The “%Inh” value [13] was 7%, the “%Inh” value [14] was 0% and the “%Inh” value [15] was 1%. The “%Inh” value [16] was 0%, the “%Inh” value [17] was 78% and the “%Inh” value [18] was 95.6%. The “%Inh” value [19] was 0% and the “%Inh” value [20] was 0%.

`Fc1ccc(-c2nc3n(c2-c2ccncc2)CCS3)cc1` [GI98581] was tested, and the “%Inh” value [1] was 23%, the “%Inh” value [2] was 10% and the “%Inh” value [3] was 0%. The “%Inh” value [4] was 0%, the “%Inh” value [5] was 0% and the “%Inh” value [6] was 0%. The “%Inh” value [7] was 0%, the “%Inh” value [8] was 0% and the “%Inh” value [9] was 1%. For the same compound, the “%Inh” value [10] was 0%, the “%Inh” value [11] was 2% and the “%Inh” value [12] was 1%. For the same compound, the “%Inh” value [13] was 21%, the “%Inh” value [14] was 0% and the “%Inh” value [15] was 6%. For the same compound, the “%Inh” value [16] was 20%, the “%Inh” value [17] was 39% and the “%Inh” value [18] was 0%. For the same compound, the “%Inh” value [19] was 0% and the “%Inh” value [20] was 15%.

With `COc1ccc(Nc2nccc(N3CCC(NC(=O)c4cc5ccccc5s4)C3)n2)cc1` (stereo not shown) [GSK1379738] the “%Inh” value [1] was 0%, the “%Inh” value [2] was 3% and the “%Inh” value [3] was 23%. The “%Inh” value [4] was 0%, the “%Inh” value [5] was 11% and the “%Inh” value [6] was 0%. The “%Inh” value [7] was 0%, the “%Inh” value [8] was 3% and the “%Inh” value [9] was 0%. The “%Inh” value [10] was 17%, the “%Inh” value [11] was 0% and the “%Inh” value [12] was 15%. The “%Inh” value [13] was 7%, the “%Inh” value [14] was 0% and the “%Inh” value [15] was 12%. The “%Inh” value [16] was 100%, the “%Inh” value [17] was 0% and the “%Inh” value [18] was 0%. The “%Inh” value [19] was 0% and the “%Inh” value [20] was 12%.

In the case of `Cn1cncc1C(=O)NC1CCN(c2ccnc(Nc3ccc(F)cc3)n2)C1` (stereo not shown) [GSK1379717], the “%Inh” value [1] is reported as 0%, the “%Inh” value [2] is reported as 0% and the “%Inh” value [3] is reported as 52%. For the same compound, the “%Inh” value [4] was 0%, the “%Inh” value [5] was 12% and the “%Inh” value [6] was 0%. For the same compound, the “%Inh” value [7] was 11%, the “%Inh” value [8] was 0% and the “%Inh” value [9] was 0%. For the same compound, the “%Inh” value [10] was 0%, the “%Inh” value [11] was 0% and the “%Inh” value [12] was 7%. The “%Inh” value [13] was 0%, the “%Inh” value [14] was 0% and the “%Inh” value [15] was 0%. The “%Inh” value [16] was 4%, the “%Inh” value [17] was 0% and the “%Inh” value [18] was 99.3%. The “%Inh” value [19] was 0% and the “%Inh” value [20] was 0%.

In the case of `Cc1ccc(NC(=O)Nc2ccc(Cl)c(C(F)(F)F)c2)cc1-c1ccc(C(=O)Nc2ccncc2)cc1` [GSK1398470], the “%Inh” value [1] is reported as 0%, the “%Inh” value [2] is reported as 0% and the “%Inh” value [3] is reported as 10%. For the same compound, the “%Inh” value [4] was 25%, the “%Inh” value [5] was 0% and the “%Inh” value [6] was 0%. The “%Inh” value [7] was 0%, the “%Inh” value [8] was 0% and the “%Inh” value [9] was 0%. For the same compound, the “%Inh” value [10] was 0%, the “%Inh” value [11] was 23% and the “%Inh” value [12] was 0%. The “%Inh” value [13] was 23%, the “%Inh” value [14] was 0% and the “%Inh” value [15] was 17%. The “%Inh” value [16] was 13%, the “%Inh” value [17] was 0% and the “%Inh” value [18] was 39%. The “%Inh” value [19] was 0% and the “%Inh” value [20] was 0%.

`Cc1cccc2c(-c3ccncn3)c(-c3ccc(F)cc3)nn12` [GW515532] was tested, and the “%Inh” value [1] was 15%, the “%Inh” value [2] was 5% and the “%Inh” value [3] was 23%. For the same compound, the “%Inh” value [4] was 0%, the “%Inh” value [5] was 0% and the “%Inh” value [6] was 0%. The “%Inh” value [7] was 0%, the “%Inh” value [8] was 0% and the “%Inh” value [9] was 5%. The “%Inh” value [10] was 0%, the “%Inh” value [11] was 33% and the “%Inh” value [12] was 26%. For the same compound, the “%Inh” value [13] was 9%, the “%Inh” value [14] was 3% and the “%Inh” value [15] was 0%. For the same compound, the “%Inh” value [16] was 32%, the “%Inh” value [17] was 8% and the “%Inh” value [18] was 0%. The “%Inh” value [19] was 0% and the “%Inh” value [20] was 5%.

`COc1ccc(-c2coc3ccc(-c4nnc(C)o4)cc23)cc1` was tested, and the “%Inh” value [1] was 8%, the “%Inh” value [2] was 1% and the “%Inh” value [3] was 7%. For the same compound, the “%Inh” value [4] was 18%, the “%Inh” value [5] was 0% and the “%Inh” value [6] was 0%. For the same compound, the “%Inh” value [7] was 0%, the “%Inh” value [8] was 2% and the “%Inh” value [9] was 5%. The “%Inh” value [10] was 2%, the “%Inh” value [11] was 13% and the “%Inh” value [12] was 0%. For the same compound, the “%Inh” value [13] was 19%, the “%Inh” value [14] was 20% and the “%Inh” value [15] was 0%. For the same compound, the “%Inh” value [16] was 14%, the “%Inh” value [17] was 15% and the “%Inh” value [18] was 0%. For the same compound, the “%Inh” value [19] was 0% and the “%Inh” value [20] was 0%.

With `CSc1ccc(-c2nc3n(c2-c2ccncc2)CCC3)cc1` [SKF-105561] the “%Inh” value [1] was 18%, the “%Inh” value [2] was 5% and the “%Inh” value [3] was 0%. For the same compound, the “%Inh” value [4] was 12%, the “%Inh” value [5] was 1% and the “%Inh” value [6] was 29%. The “%Inh” value [7] was 6%, the “%Inh” value [8] was 2% and the “%Inh” value [9] was 9%. For the same compound, the “%Inh” value [10] was 23%, the “%Inh” value [11] was 0% and the “%Inh” value [12] was 37%. For the same compound, the “%Inh” value [13] was 0%, the “%Inh” value [14] was 27% and the “%Inh” value [15] was 4%. For the same compound, the “%Inh” value [16] was 0%, the “%Inh” value [17] was 0% and the “%Inh” value [18] was 0%. The “%Inh” value [19] was 0% and the “%Inh” value [20] was 0%.

`FC(F)(F)c1ccccc1-c1cc(-c2c[nH]nc2-c2ccccn2)ccn1` [GW679396] was tested, and the “%Inh” value [1] was 17%, the “%Inh” value [2] was 5% and the “%Inh” value [3] was 0%. For the same compound, the “%Inh” value [4] was 12%, the “%Inh” value [5] was 1% and the “%Inh” value [6] was 0%. For the same compound, the “%Inh” value [7] was 0%, the “%Inh” value [8] was 1% and the “%Inh” value [9] was 6%. For the same compound, the “%Inh” value [10] was 11%, the “%Inh” value [11] was 11% and the “%Inh” value [12] was 32%. For the same compound, the “%Inh” value [13] was 0%, the “%Inh” value [14] was 12% and the “%Inh” value [15] was 5%. The “%Inh” value [16] was 100%, the “%Inh” value [17] was 18% and the “%Inh” value [18] was 0%. For the same compound, the “%Inh” value [19] was 0% and the “%Inh” value [20] was 0%.
